In PubChem BioAssay AID686977 (Southern Research Specialized Biocontainment Screening …, 2013):
Fewer than 10 of roughly 9,400 compounds were called active. Inconclusive results (about 5%) are left out. The rule behind the calls is not given here. Not all results are given here. Potency and affinity values are given separately.

Assay: Vibrio cholerae quorum sensing activators, luminescence (AID 686977)
Details: V. cholerae quorum sensing reporter, 6 h, active compounds read high; dose 50, dose unit µM unless noted

SMILES | luminescence
O=C(c1ccccc1)n1ccc(-c2cnc(-c3ccccc3)s2)n1 | 0 (inactive)
CC1CCc2nn(CC(=O)NCCC3=CCCCC3)cc2C1 (stereo not given) | 0 (inactive)
C=CCn1c(SCc2cccc(C#N)c2)nnc1-c1ccccc1O | 360 (inactive)
CCCC(c1nnnn1Cc1ccco1)N1CCN(c2cc(Cl)ccc2C)CC1 (stereo not given) | 0 (inactive)
CCCCCn1c(SCc2ccncc2)nc2cc(C(=O)NCc3ccco3)ccc2c1=O | 40 (inactive)
Cc1ccc(-c2nnc3n2N=C(c2ccccc2)CS3)cc1 | 0 (inactive)
Cc1c(NC(=O)c2cc(CC(C)C)on2)c(=O)n(-c2ccccc2)n1C | 0 (inactive)
CCOC(=O)CC1C(=O)NCCN1C(=O)NC1CCCCC1 (stereo not given) | 0 (inactive)
CCn1c(SCC(=O)NCc2ccco2)nc2c(c1=O)SC(C)C2 (stereo not given) | 0 (inactive)
CCCc1[nH]nc2c1C(C1CCCCC1)C(C#N)=C(N)O2 (stereo not given) | 0 (inactive)
CC(C)Cn1c(SC(C)C(=O)Nc2ccc3c(c2)OCCO3)nc2ccccc2c1=O (stereo not given) | 40 (inactive)
Cc1cccc(NC(=O)C2CC(=O)n3cnnc3S2)c1 (stereo not given) | 40 (inactive)
COCCn1c(SCc2nc3ccccc3c(=O)[nH]2)nnc1-c1ccncc1 | 40 (inactive)
COc1ccc2ccc(Oc3ncccn3)cc2c1 | 200 (inactive)
CCOC(=O)N1CCC(Nc2c(N3CCN(c4cc(Cl)ccc4C)CC3)c(=O)c2=O)CC1 | 0 (inactive)
Cc1nc(-c2cccc(NS(=O)(=O)c3ccccc3)c2)cs1 | 160 (inactive)
CC1(C)N=C(N)N=C(N)N1c1cccc(C(=O)O)c1 | 0 (inactive)
CCOC(=O)c1sc(NCc2ccco2)c(-c2nc3ccccc3s2)c1N | 0 (inactive)
N#CC1(c2ccccc2)CCCN1C(=O)c1ccccc1Cl (stereo not given) | 0 (inactive)
Cn1c(=O)oc2cc(S(=O)(=O)N3CCCc4ccccc43)ccc21 | 40 (inactive)
CC1CCc2cc(F)ccc2N1C(=O)c1cnc2sccn2c1=O (stereo not given) | 0 (inactive)
COc1ccc(-c2nc(CS(=O)CC(=O)N3CCCC3)c(C)o2)cc1 (stereo not given) | 0 (inactive)

SMILES | luminescence
CC(C)(C)c1nc2ccccc2c2nnc(SCC(=O)Nc3nccs3)n12 | 80 (inactive)
COc1ccc(NC(=O)CSc2nccn2-c2cccc(OC)c2)cc1 | 0 (inactive)
Nc1nnnn1/N=C/c1ccccc1C(F)(F)F | 40 (inactive)
Cc1c(Cl)cccc1NC(=O)c1cc(-c2ccccc2O)n[nH]1 | 0 (inactive)
COc1ccc(N/N=C(\C=N\O)C(=O)c2ccc(OC)cc2)cc1 | 0 (inactive)
CCOC(=O)CSc1ccc(-c2nc3ccccc3[nH]2)cn1 | 0 (inactive)
Cc1nc(C)c(C(=O)C2=C(O)C(=O)N(CCN3CCOCC3)C2c2ccco2)s1 (stereo not given) | 0 (inactive)
CC(C)OC(=O)c1nnc(Cc2ccc(F)cc2)o1 | 0 (inactive)
CC(NC(=O)c1ccccc1Br)c1ccc2c(c1)CCCC2 (stereo not given) | 40 (inactive)
Cc1ccc(C(=O)CC(C(=O)O)c2cn(CCC#N)c3ccccc23)cc1 (stereo not given) | 40 (inactive)
CCC(C)c1ccc(-c2cc(C(=O)OCC(=O)Nc3cc(C)on3)c3ccccc3n2)cc1 (stereo not given) | 0 (inactive)
CCc1cccc(C)c1NC(=O)CN1C(=O)c2ccccc2S1(=O)=O | 200 (inactive)
N#Cc1nc(-c2cccc3ccccc23)oc1N1CCCCC1 | 0 (inactive)
Cc1ccn2cc(CCNC(=O)C3CCCCC3)nc2c1 | 0 (inactive)
Cc1c(NC(=O)CSc2nnc3sc4ccccc4n23)c(=O)n(-c2ccccc2)n1C | 40 (inactive)
COC(=O)/C(=C\Nc1ccccc1N)c1ncc(C(F)(F)F)cc1Cl | 40 (inactive)
COc1ccc(C(=O)NC(Cc2ccccc2)c2ccc3c(c2)OCCCO3)cc1 (stereo not given) | 0 (inactive)
O=C(O)c1ccc(NS(=O)(=O)c2cccc3cccnc23)cc1 | 0 (inactive)
CCCNS(=O)(=O)c1ccc(CCC(=O)N2CCN(c3ccc(OC)cc3)CC2)cc1 | 0 (inactive)
O=C(c1ccco1)N1CCN=C1SCc1ccccc1Cl | 0 (inactive)
Oc1c(C(c2cccs2)N2CCN(c3cccc(Cl)c3)CC2)sc2ncnn12 (stereo not given) | 40 (inactive)
COc1ccc(C(=O)NCCn2cc(SCC(=O)NCc3ccco3)c3ccccc32)cc1 | 0 (inactive)

SMILES | luminescence
CCn1c(SCC(=O)NCCc2ccccc2)nnc1-c1ccco1 | 0 (inactive)
COc1cc(OC)cc(-c2cc(N)n(S(=O)(=O)Cc3ccccc3)n2)c1 | 40 (inactive)
CCC(=O)N=c1sc2c(C)cc(C)cc2n1CC(=O)OC | 0 (inactive)
Cc1ccc2[nH]c(=O)c(CN(CCCN(C)C)C(=O)Nc3ccc(Cl)cc3)cc2c1 | 0 (inactive)
CC(=O)c1sc(NC(=O)c2ccccc2F)nc1C | 80 (inactive)
CC(C)N(Cc1nc(-c2ccccc2)no1)C(=O)c1ccc(Cl)cc1 | 0 (inactive)
O=C(O)C1CCC(=O)N(C2CCCCC2)C1c1ccccc1 (stereo not given) | 0 (inactive)
Cc1ccn(CCSCC(=O)O)n1 | 0 (inactive)
CCc1ccc(-c2cc(C(F)(F)F)n3nc(C(=O)Nc4c(C)nn(Cc5ccccc5C)c4C)cc3n2)s1 | 0 (inactive)
Cc1cccc2cc(CN(Cc3cccs3)Cc3nnnn3Cc3ccccc3)c(=O)[nH]c12 | 0 (inactive)
CC(=O)c1cccc(N(CC(=O)O)S(C)(=O)=O)c1 | 40 (inactive)
CCN(CC)CCN1C(=O)C(=O)/C(=C(/O)c2c(C)[nH]c(C(=O)OC)c2C)C1c1cccs1 (stereo not given) | 0 (inactive)
COc1ccc2nc(SCc3nc(N)nc(Nc4ccccc4)n3)[nH]c2c1 | 40 (inactive)
CCOc1ccc(N(CC(=O)NC(C)(C)C)C(=O)c2ccco2)cc1 | 40 (inactive)
CCOC(=O)c1c(C)c(C(=O)NCC2CCCO2)c(C)n1CC (stereo not given) | 0 (inactive)
O=C(NCCC1=CCCCC1)c1ccc(F)c(S(=O)(=O)N2CCOCC2)c1 | 0 (inactive)
BrC(=C\c1ccccc1)/C=N/N1CCN(Cc2ccccc2)CC1 | 0 (inactive)
COC(=O)c1c(C)[nH]c(C)c1-c1ccccc1Cl | 0 (inactive)
CCOC(=O)C(=CNc1cc(C)nn1-c1ccc(C)cc1)C(=O)OCC | 40 (inactive)
CCc1nc(SCC(N)=O)c2c(=O)n(C)c(=O)n(C)c2n1 | 40 (inactive)
COC(=O)c1ccc(Oc2ccc(C(C)(C)C)cc2)c([N+](=O)[O-])c1 | 0 (inactive)
